Our source for the growth values is PubChem BioAssay (NCI).

The structures appear in SMILES notation. This is part of a sample that, as a whole, favours compounds with a hit. Of some 83,000 tested, about 20% had one in any assay.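 Testing used 96-well plates and a 48-hour single-concentration exposure. Example: -40 means 40% of the starting cells died.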 A number with no mark means an inactive call. Activity calls are given as the source filed them. Rule for the calls: active = growth percent below 10; inactive = the rest.

Assay in all cases: NCI-60 one-dose screen, 48 h (100 = growth as untreated, 0 = no growth, -100 = all killed)
Details in all cases: 10 µM unless noted

In experiment [1] the test system is T-47D breast.
Experiment [2] concerns BT-549 breast.
Experiment [3] relates to MDA-MB-435 melanoma.
In experiment [4] the test system is SW-620 colon.
For experiment [5], the system named is MCF7 breast.
For experiment [6], the system named is HCT-116 colon.
In experiment [7] the test system is HCC-2998 colon.
The test system of experiment [8] is KM12 colon.

Turning to `O=C(NCCc1ccccc1)Nc1ccc2cc3ccc(NC(=O)NCCc4ccccc4)cc3nc2c1`, the growth was 29.7% in experiment [1]; 70.6% in experiment [2]; -13.7% (active) in experiment [3]; 1.33% (active) in experiment [4]; 0.969% (active) in experiment [5]; -32.5% (active) in experiment [6]. Also, the growth in experiment [7] is -8.17% (active); in experiment [8] it was 47.7%.

For `C[C@@H](Nc1ncnc2ccc(-c3cnc(N)nc3)cc12)c1ccc(F)cc1`, the growth in experiment [1] was 67.8%; in experiment [2] it was 69.3%; in experiment [3], 95.3%; in experiment [4], 95.8%; in experiment [5], 82.5%; in experiment [6], 85.3%. Also, the growth in experiment [7] is 87.1%; in experiment [8], 98.7%.

`C=C(CBr)[C@@H]1CC[C@]2(COC(C)=O)CC[C@]3(C)[C@H](CC[C@@H]4[C@@]5(C)CCCNC(C)(C)[C@@H]5CC[C@]43C)[C@@H]12`: the growth in experiment [1] was 25.9%; in experiment [2], 36.2%; in experiment [3] it was 54.5%; in experiment [4] it was 31.5%; in experiment [5] it was 21.5%; in experiment [6], 15.3%. Besides, the growth in experiment [8] was 41.9%.

With `CCCCCC(=O)Oc1ccc(/C(=C(/C)Cc2ccc(OC)cc2)c2ccc(OCCCN(C)C)cc2)cc1`, the growth in experiment [1] was 51.2%; in experiment [2], 88.8%; in experiment [3], 53.2%; in experiment [4] it was 82.4%; in experiment [5], 20.1%; in experiment [6] it was 56.5%. The growth in experiment [8] is 73.6%.

Turning to `CCCCCCCC(=O)OCC/C=C/C1OC1C1OC(=O)/C=C\C=C\C(=O)N(C(C)=O)C(=O)/C=C(/C)CCC2OC2C1OC(=O)NC(C)=O` (centres undefined), the growth was 10.8% in experiment [1]; 92.5% in experiment [2]; 79% in experiment [3]; 83.1% in experiment [4]; 20.4% in experiment [5]; 3.69% (active) in experiment [6]. For the same compound, the growth was 72.1% in experiment [7] and 44.1% in experiment [8].

For `O=C(Cn1c[n+](CC(=O)c2ccc([N+](=O)[O-])cc2)c2ccccc21)Nc1cccc2cccnc12`, the growth in experiment [1] was 33.9%; in experiment [2], 35.9%; in experiment [3], 60%; in experiment [4] it was 54.8%; in experiment [5] it was 31.4%; in experiment [6] it was 37.2%. Moreover, the growth was 50.4% in experiment [7] and 78.4% in experiment [8].

With `COc1ccc(/C=C2\Oc3cc(OCCCCCN4CCCCC4)ccc3C2=O)cc1OC`, the growth in experiment [1] is 72.4%; in experiment [2], 69.4%; in experiment [3], 99.2%; in experiment [4], -61.3% (active); in experiment [5], 70.9%; in experiment [6] it was -51.2% (active). For the same compound, the growth in experiment [8] was 80.4%.

`COc1ccc(/C=C/c2nc(Nc3cccc(NC(C)=O)c3)c3ccccc3n2)cc1`: the growth in experiment [1] is 70%; in experiment [2], 92.1%; in experiment [3], 85.2%; in experiment [4] it was 92.1%; in experiment [5], 49.9%; in experiment [6], 81.3%. Besides, the growth in experiment [7] was 88.4%; in experiment [8], 83.2%.

On to `Cc1ccc(-c2[nH][nH]c(=O)c2-c2nc3ccccc3s2)cc1`, for which the growth in experiment [1] was 103%; in experiment [2], 123%; in experiment [3], 100%; in experiment [4], 93.9%; in experiment [5] it was 97.1%; in experiment [6], 100%. In addition, the growth in experiment [7] was 99.7%; in experiment [8], 103%.

Regarding `Cc1nc(N)nc(N[C@@H](C)c2nc3cccc(NCc4ccc(C(=O)NO)cc4)c3c(=O)n2-c2ccccc2)n1`, the growth in experiment [1] is 22.3%; in experiment [2], 99%; in experiment [3], 64.7%; in experiment [4], 49.5%; in experiment [5] it was 74.9%; in experiment [6], 56.3%. Also, the growth in experiment [7] is 98%; in experiment [8], 92.9%.

Regarding `COc1cc(C2=C(c3cn(C)c4ccccc34)COC2=O)cc(OC)c1OC`, the growth in experiment [1] is 22.6%; in experiment [2] it was 16.7%; in experiment [3], -59.5% (active); in experiment [4], 13.7%; in experiment [5] it was 14.8%; in experiment [6], 1.75% (active). In addition, the values for the growth in experiment [7] and in experiment [8] were 0.901% (active) and 13.2%, respectively.

Take `O=c1c2c(c(=O)n1O)c1c3ccc[nH]c3nc1c1nc3[nH]cccc3c12`: the growth in experiment [1] is 60.7%; in experiment [2] it was 80.9%; in experiment [3] it was 96.3%; in experiment [4], 62.4%; in experiment [5] it was 73.5%; in experiment [6], 72.7%. Also, the results for the growth in experiment [7] and in experiment [8] were 84.9% and 97.1%, respectively.

With `COc1ccc(C(=O)c2cc(C)c(OC)c(C)c2)c(OC)c1N(C(=O)CCl)C(=O)CCl`, the growth was 51.2% in experiment [1]; 3.05% (active) in experiment [2]; -46.8% (active) in experiment [3]; 20.3% in experiment [4]; -0.69% (active) in experiment [6]; 13.5% in experiment [7]. Also, the growth in experiment [8] is 6.61% (active).

On to `Cc1cc2cc3ccc(N(C)C)cc3nc2cc1N`, for which the growth in experiment [1] is -9.44% (active); in experiment [2], 20.7%; in experiment [3], 5.71% (active); in experiment [4], -37.9% (active); in experiment [5] it was -4.08% (active); in experiment [6], -20% (active). In addition, in experiment [8], the growth is -20.7% (active).

Consider `COc1cc2cc(CN3CCN(c4nccc(-c5ccc6ccccc6c5)n4)CC3)c(=O)[nH]c2cc1OC`, for which the growth was 81.5% in experiment [1]; 95.6% in experiment [2]; 91.1% in experiment [3]; -55% (active) in experiment [4]; 42.8% in experiment [5]; -25.4% (active) in experiment [6]. Moreover, in experiment [8], the growth was 83.4%.
